Test results reported in PubChem BioAssay AID1159580 (chemical genetic matrix, 2015).
About 2,000 (36%) of roughly 5,500 compounds were called active. About 18% were inconclusive and are not listed. No stated cut-off is given here; in the data, active means normalized growth mostly below about 0.91 (no sharp cut-off); inconclusive means no clear call, values can overlap the other calls; inactive means mostly above about 0.92. This is one part of the list.

Assay: chemical genetic growth profiling, strain panel (AID 1159580);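 further: tested at 20 µM; growth read once vehicle control cultures reached saturation at 30 °C; 1 = growth at the plate median or of vehicle wells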
Details: growth OD

Measured: normalized growth

CC(=O)O[C@H]1CC[C@]2(C)C3C(=O)[C@@H](OC(C)=O)[C@@]4(C)C(C[C@@H]5O[C@]6(CCC(C)CO6)[C@@H](C)[C@@H]54)C3CC[C@H]2C1 (stereo not given in full)
inactive: S. cerevisiae deletion strains, locus YBR021W, strain FUR4, stronger effect = lower value 1.01 | S. cerevisiae deletion strains, locus YBR229C, strain ROT2, stronger effect = lower value 0.997 | S. cerevisiae deletion strains, locus YCL029C, strain bik1, stronger effect = lower value 0.996 | S. cerevisiae deletion strains, locus YDL035C, strain GPR1, stronger effect = lower value 1.03 | S. cerevisiae deletion strains, locus YDL074C, strain BRE1, stronger effect = lower value 1.06 | S. cerevisiae deletion strains, locus YDL101C, strain DUN1, stronger effect = lower value 0.986 | S. cerevisiae deletion strains, locus YDL134C, strain PPH21, stronger effect = lower value 0.998 | S. cerevisiae deletion strains, locus YDL185W, strain tfp1, stronger effect = lower value 0.986 | S. cerevisiae deletion strains, locus YDL192W, strain arf1, stronger effect = lower value 1 | S. cerevisiae deletion strains, locus YDR101C, strain arx1, stronger effect = lower value 1.01 | S. cerevisiae deletion strains, locus YDR162C, strain NBP2, stronger effect = lower value 1.02 | S. cerevisiae deletion strains, locus YDR318W, strain mcm21, stronger effect = lower value 0.991 | S. cerevisiae deletion strains, locus YDR388W, stronger effect = lower value 0.99 | S. cerevisiae deletion strains, locus YDR502C, strain sam2, stronger effect = lower value 0.984 | S. cerevisiae deletion strains, locus YEL061C, strain CIN8, stronger effect = lower value 0.999 | S. cerevisiae deletion strains, locus YER110C, stronger effect = lower value 0.983 | S. cerevisiae deletion strains, locus YER155C, strain BEM2, stronger effect = lower value 0.984 | S. cerevisiae deletion strains, locus YER167W, strain BCK2, stronger effect = lower value 0.993 | S. cerevisiae deletion strains, locus YGL078C, strain dbp3, stronger effect = lower value 0.963 | S. cerevisiae deletion strains, locus YGL086W, strain mad1, stronger effect = lower value 0.986 | S. cerevisiae deletion strains, locus YGL248W, strain PDE1, stronger effect = lower value 0.985 | S. cerevisiae deletion strains, locus YGR135W, strain pre9, stronger effect = lower value 0.978 | S. cerevisiae deletion strains, locus YGR252W, strain gcn5, stronger effect = lower value 1.04 | S. cerevisiae deletion strains, locus YHR030C, strain SLT2, stronger effect = lower value 0.992 | S. cerevisiae deletion strains, locus YHR079C, strain IRE1 (second series), stronger effect = lower value 0.99 | S. cerevisiae deletion strains, locus YHR094C, strain hxt1, stronger effect = lower value 0.987 | S. cerevisiae deletion strains, locus YHR129C, strain ARP1, stronger effect = lower value 0.991 | S. cerevisiae deletion strains, locus YHR200W, strain rpn10, stronger effect = lower value 0.982 | S. cerevisiae deletion strains, locus YIL066C, strain RNR3, stronger effect = lower value 1.01 | S. cerevisiae deletion strains, locus YIL073C, strain SPO22, stronger effect = lower value 1.01 | S. cerevisiae deletion strains, locus YIL125W, strain kgd1, stronger effect = lower value 0.987 | S. cerevisiae deletion strains, locus YIR030C, strain dcg1, stronger effect = lower value 0.988 | S. cerevisiae deletion strains, locus YJL095W, strain BCK1, stronger effect = lower value 0.996 | S. cerevisiae deletion strains, locus YJL134W, strain LCB3, stronger effect = lower value 0.993 | S. cerevisiae deletion strains, locus YJL168C, strain set2, stronger effect = lower value 0.994 | S. cerevisiae deletion strains, locus YJL187C, strain SWE1 (second series), stronger effect = lower value 0.988 | S. cerevisiae deletion strains, locus YKL009W, strain mrt4, stronger effect = lower value 0.994 | S. cerevisiae deletion strains, locus YKL068W, stronger effect = lower value 0.997 | S. cerevisiae deletion strains, locus YKL085W, strain MDH1 (second series), stronger effect = lower value 0.987 | S. cerevisiae deletion strains, locus YKL085W, strain MDH1, stronger effect = lower value 0.987 | S. cerevisiae deletion strains, locus YKL190W, strain CNB1, stronger effect = lower value 0.998 | S. cerevisiae deletion strains, locus YKR001C, strain vps1, stronger effect = lower value 0.982 | S. cerevisiae deletion strains, locus YLR039C, strain RIC1, stronger effect = lower value 1.05 | S. cerevisiae deletion strains, locus YLR058C, strain SHM2, stronger effect = lower value 1 | S. cerevisiae deletion strains, locus YLR102C, strain apc9, stronger effect = lower value 0.985 | S. cerevisiae deletion strains, locus YLR268W, strain sec22, stronger effect = lower value 1.01 | S. cerevisiae deletion strains, locus YLR330W, strain CHS5, stronger effect = lower value 0.996 | S. cerevisiae deletion strains, locus YLR371W, strain rom2, stronger effect = lower value 0.99 | S. cerevisiae deletion strains, locus YLR418C, strain cdc73, stronger effect = lower value 0.977 | S. cerevisiae deletion strains, locus YML016C, strain PPZ1, stronger effect = lower value 0.981 | S. cerevisiae deletion strains, locus YML032C, strain rad52, stronger effect = lower value 1.01 | S. cerevisiae deletion strains, locus YML124C, strain tub3, stronger effect = lower value 0.991 | S. cerevisiae deletion strains, locus YMR078C, strain ctf18, stronger effect = lower value 0.992 | S. cerevisiae deletion strains, locus YMR223W, strain ubp8, stronger effect = lower value 0.994 | S. cerevisiae deletion strains, locus YMR307W, strain GAS1, stronger effect = lower value 1 | S. cerevisiae deletion strains, locus YNL067W, strain RPL9B, stronger effect = lower value 0.981 | S. cerevisiae deletion strains, locus YNL153C, strain GIM3, stronger effect = lower value 0.988 | S. cerevisiae deletion strains, locus YNL233W, strain BNI4, stronger effect = lower value 0.988 | S. cerevisiae deletion strains, locus YNL250W, strain rad50, stronger effect = lower value 0.968 | S. cerevisiae deletion strains, locus YNL271C, strain bni1, stronger effect = lower value 0.976 | S. cerevisiae deletion strains, locus YNL298W, strain CLA4, stronger effect = lower value 0.991 | S. cerevisiae deletion strains, locus YNL307C, strain MCK1, stronger effect = lower value 0.986 | S. cerevisiae deletion strains, locus YNL322C, strain KRE1, stronger effect = lower value 0.997 | S. cerevisiae deletion strains, locus YNR052C, strain pop2, stronger effect = lower value 0.974 | S. cerevisiae deletion strains, locus YOL012C, strain htz1 0.895 | S. cerevisiae deletion strains, locus YOL147C, strain pex11, stronger effect = lower value 0.986 | S. cerevisiae deletion strains, locus YOR061W, strain CKA2, stronger effect = lower value 1 | S. cerevisiae deletion strains, locus YOR069W, strain VPS5, stronger effect = lower value 0.996 | S. cerevisiae deletion strains, locus YOR136W, strain idh2, stronger effect = lower value 0.988 | S. cerevisiae deletion strains, locus YOR144C, strain elg1, stronger effect = lower value 0.992 | S. cerevisiae deletion strains, locus YOR184W, strain ser1, stronger effect = lower value 1.01 | S. cerevisiae deletion strains, locus YOR316C, strain cot1, stronger effect = lower value 0.987 | S. cerevisiae deletion strains, locus YPL055C, strain LGE1, stronger effect = lower value 1.02 | S. cerevisiae deletion strains, locus YPL241C, strain CIN2, stronger effect = lower value 0.996 | S. cerevisiae deletion strains, locus YPR119W, strain clb2, stronger effect = lower value 0.98 | S. cerevisiae deletion strains, locus YPR141C, strain kar3, stronger effect = lower value 0.983 | S. cerevisiae deletion strains, locus YPR163C, strain tif3, stronger effect = lower value 0.991 | S. cerevisiae deletion strains, locus YPR167C, strain met16, stronger effect = lower value 0.976 | S. cerevisiae deletion strains, strain wtn01, stronger effect = lower value 1.01 | S. cerevisiae strains, strain wild type, stronger effect = lower value 1.01
